How the values were obtained:
[1] = molecular target: T1, Inhibitor of nuclear factor kappa-B kinase subunit epsilon (Homo sapiens) (UniProt Q14164); conditions: at 1 µM;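 note: reported values are averaged percent inhibition figures against human IKKε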
T1 sequence (whole entry): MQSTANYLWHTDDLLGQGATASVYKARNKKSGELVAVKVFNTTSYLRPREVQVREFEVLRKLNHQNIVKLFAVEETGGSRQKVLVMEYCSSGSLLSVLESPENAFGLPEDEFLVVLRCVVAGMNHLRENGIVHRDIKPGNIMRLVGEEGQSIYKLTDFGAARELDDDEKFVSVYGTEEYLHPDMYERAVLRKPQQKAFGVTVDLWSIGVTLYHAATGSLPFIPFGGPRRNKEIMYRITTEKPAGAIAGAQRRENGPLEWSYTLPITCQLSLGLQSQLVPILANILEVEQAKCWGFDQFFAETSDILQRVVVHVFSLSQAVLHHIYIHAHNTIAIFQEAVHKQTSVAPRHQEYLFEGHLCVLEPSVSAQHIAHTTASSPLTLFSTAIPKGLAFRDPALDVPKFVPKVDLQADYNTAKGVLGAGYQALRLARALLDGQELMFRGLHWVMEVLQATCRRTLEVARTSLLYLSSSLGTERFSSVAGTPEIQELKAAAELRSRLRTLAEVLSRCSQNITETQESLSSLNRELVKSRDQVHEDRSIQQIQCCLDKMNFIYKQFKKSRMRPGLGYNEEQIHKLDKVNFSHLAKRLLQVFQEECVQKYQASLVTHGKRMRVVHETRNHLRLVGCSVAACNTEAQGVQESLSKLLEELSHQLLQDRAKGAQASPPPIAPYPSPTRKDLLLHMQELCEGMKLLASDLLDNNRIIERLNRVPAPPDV

[2] = molecular target: T2, Serine/threonine-protein kinase Nek1 (Homo sapiens) (UniProt Q96PY6); conditions: at 0.1 µM
T2 sequence (whole entry): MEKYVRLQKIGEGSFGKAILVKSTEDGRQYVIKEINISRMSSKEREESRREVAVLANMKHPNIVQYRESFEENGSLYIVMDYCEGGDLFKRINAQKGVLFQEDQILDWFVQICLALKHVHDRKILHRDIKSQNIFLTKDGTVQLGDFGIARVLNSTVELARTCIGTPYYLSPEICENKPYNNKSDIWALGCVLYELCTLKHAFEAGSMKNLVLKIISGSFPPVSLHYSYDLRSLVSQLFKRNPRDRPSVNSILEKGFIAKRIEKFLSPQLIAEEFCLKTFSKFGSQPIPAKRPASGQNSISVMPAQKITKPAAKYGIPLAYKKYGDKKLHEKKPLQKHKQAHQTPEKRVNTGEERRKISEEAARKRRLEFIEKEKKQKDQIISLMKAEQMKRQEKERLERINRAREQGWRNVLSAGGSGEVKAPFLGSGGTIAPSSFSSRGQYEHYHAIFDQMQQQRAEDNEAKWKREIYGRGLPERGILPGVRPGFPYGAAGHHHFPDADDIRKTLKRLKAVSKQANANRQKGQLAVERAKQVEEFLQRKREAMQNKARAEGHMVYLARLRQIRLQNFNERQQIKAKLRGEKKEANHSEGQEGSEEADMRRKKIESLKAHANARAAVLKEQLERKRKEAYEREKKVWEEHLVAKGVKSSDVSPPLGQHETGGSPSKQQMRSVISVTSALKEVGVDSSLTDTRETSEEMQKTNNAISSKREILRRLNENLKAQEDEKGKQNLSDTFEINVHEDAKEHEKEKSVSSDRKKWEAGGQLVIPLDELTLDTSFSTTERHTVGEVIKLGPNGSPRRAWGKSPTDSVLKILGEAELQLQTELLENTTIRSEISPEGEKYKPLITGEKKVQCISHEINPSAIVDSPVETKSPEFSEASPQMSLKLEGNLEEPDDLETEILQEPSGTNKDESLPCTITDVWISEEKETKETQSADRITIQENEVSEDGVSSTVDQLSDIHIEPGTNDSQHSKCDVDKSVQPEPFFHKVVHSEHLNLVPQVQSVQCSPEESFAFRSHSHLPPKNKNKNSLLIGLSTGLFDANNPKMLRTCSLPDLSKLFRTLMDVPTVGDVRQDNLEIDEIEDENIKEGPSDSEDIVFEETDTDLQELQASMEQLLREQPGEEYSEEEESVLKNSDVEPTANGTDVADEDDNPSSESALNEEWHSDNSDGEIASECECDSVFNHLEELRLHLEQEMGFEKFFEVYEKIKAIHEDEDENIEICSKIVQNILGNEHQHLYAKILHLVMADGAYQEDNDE

[3] = molecular target: T2, Serine/threonine-protein kinase Nek1 (Homo sapiens); conditions: at 1 µM
[4] = molecular target: T3, Serine/threonine-protein kinase Nek2 (Homo sapiens) (UniProt P51955); conditions: at 0.1 µM
T3 sequence (whole entry): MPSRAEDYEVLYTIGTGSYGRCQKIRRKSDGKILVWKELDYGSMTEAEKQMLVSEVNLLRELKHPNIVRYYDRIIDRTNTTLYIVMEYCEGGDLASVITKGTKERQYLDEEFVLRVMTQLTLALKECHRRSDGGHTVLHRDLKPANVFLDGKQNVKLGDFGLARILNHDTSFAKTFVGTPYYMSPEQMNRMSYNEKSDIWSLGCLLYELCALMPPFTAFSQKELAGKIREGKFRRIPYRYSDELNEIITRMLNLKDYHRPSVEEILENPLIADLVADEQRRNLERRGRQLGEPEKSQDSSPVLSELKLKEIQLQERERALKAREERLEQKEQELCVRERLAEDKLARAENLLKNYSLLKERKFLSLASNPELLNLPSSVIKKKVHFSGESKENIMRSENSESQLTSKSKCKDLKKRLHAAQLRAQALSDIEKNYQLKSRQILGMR

[5] = molecular target: T3, Serine/threonine-protein kinase Nek2 (Homo sapiens); conditions: at 1 µM
[6] = molecular target: Serine/threonine-protein kinase Nek6 (Homo sapiens) (UniProt Q9HC98); conditions: at 0.1 µM
Sequence of Serine/threonine-protein kinase Nek6 (Homo sapiens) (Q9HC98 whole entry): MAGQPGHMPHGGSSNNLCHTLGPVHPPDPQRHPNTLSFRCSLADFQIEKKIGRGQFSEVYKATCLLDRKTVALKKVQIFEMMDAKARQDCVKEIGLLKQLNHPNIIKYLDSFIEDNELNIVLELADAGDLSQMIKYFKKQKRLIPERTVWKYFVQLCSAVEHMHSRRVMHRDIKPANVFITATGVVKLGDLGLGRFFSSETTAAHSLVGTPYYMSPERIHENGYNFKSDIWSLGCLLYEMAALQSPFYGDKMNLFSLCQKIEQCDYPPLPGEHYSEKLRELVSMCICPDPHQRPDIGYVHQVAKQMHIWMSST

[7] = molecular target: Serine/threonine-protein kinase Nek6 (Homo sapiens) (UniProt Q9HC98); conditions: at 1 µM
[8] = molecular target: Serine/threonine-protein kinase Nek7 (Homo sapiens) (UniProt Q8TDX7); conditions: at 0.1 µM
Sequence of Serine/threonine-protein kinase Nek7 (Homo sapiens) (Q8TDX7 whole entry, looked up): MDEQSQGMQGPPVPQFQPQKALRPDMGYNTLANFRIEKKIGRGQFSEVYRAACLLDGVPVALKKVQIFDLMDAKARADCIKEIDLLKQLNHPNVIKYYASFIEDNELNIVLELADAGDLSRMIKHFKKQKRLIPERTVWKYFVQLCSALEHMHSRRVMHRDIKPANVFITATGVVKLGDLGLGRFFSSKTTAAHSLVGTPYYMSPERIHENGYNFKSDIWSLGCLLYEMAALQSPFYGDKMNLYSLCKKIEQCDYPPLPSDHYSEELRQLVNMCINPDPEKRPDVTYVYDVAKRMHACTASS

[9] = molecular target: Serine/threonine-protein kinase Nek7 (Homo sapiens) (UniProt Q8TDX7); conditions: at 1 µM
[10] = molecular target: T4, Serine/threonine-protein kinase Nek9 (Homo sapiens) (UniProt Q8TD19); conditions: at 0.1 µM
T4 sequence (whole entry): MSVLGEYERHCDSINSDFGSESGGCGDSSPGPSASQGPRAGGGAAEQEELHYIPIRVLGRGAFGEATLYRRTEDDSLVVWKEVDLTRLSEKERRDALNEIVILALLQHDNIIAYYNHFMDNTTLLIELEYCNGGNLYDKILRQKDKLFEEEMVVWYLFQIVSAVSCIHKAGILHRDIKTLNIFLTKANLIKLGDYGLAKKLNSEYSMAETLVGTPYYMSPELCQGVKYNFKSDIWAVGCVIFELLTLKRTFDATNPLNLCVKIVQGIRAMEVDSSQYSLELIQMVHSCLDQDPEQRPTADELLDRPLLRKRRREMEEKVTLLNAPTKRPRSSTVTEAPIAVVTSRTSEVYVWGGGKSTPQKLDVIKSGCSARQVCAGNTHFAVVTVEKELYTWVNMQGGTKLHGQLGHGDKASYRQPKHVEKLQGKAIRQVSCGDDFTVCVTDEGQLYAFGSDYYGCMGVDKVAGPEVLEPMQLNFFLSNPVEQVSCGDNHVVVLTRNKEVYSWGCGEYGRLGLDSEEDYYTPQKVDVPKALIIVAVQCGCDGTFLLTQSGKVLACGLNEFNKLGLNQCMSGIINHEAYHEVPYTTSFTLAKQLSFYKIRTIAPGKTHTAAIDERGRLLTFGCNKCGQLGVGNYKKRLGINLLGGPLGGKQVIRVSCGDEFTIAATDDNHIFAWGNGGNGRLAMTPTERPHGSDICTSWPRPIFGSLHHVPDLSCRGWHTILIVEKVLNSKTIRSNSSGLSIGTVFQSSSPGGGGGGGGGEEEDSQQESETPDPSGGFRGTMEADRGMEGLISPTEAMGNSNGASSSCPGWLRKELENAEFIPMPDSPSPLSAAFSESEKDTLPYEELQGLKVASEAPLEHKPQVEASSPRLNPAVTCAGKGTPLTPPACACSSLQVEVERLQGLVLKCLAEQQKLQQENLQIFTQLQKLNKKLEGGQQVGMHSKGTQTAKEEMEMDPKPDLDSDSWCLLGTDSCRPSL

[11] = molecular target: T4, Serine/threonine-protein kinase Nek9 (Homo sapiens); conditions: at 1 µM
[12] = molecular target: Serine/threonine-protein kinase PLK1 (Homo sapiens) (UniProt P53350); conditions: at 0.1 µM
Sequence of Serine/threonine-protein kinase PLK1 (Homo sapiens) (P53350 whole entry): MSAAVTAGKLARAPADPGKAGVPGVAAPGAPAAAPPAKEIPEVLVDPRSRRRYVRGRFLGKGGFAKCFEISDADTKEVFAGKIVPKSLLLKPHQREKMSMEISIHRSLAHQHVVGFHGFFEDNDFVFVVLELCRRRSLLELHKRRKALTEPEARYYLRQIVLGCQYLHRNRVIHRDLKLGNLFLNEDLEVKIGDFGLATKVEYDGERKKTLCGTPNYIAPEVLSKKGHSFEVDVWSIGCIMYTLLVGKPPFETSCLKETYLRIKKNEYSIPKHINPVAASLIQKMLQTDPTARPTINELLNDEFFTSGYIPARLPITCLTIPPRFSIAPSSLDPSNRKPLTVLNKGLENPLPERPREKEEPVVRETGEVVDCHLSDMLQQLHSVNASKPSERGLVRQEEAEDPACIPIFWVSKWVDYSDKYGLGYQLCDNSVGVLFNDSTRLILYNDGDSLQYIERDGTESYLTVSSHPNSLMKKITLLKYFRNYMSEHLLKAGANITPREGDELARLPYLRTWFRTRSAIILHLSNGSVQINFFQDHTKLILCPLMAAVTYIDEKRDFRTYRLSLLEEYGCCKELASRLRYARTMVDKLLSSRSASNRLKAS

[13] = molecular target: Serine/threonine-protein kinase PLK1 (Homo sapiens) (UniProt P53350); conditions: at 1 µM
[14] = molecular target: T5, Dual specificity protein kinase TTK (Homo sapiens) (UniProt P33981); conditions: at 0.1 µM
T5 sequence (whole entry): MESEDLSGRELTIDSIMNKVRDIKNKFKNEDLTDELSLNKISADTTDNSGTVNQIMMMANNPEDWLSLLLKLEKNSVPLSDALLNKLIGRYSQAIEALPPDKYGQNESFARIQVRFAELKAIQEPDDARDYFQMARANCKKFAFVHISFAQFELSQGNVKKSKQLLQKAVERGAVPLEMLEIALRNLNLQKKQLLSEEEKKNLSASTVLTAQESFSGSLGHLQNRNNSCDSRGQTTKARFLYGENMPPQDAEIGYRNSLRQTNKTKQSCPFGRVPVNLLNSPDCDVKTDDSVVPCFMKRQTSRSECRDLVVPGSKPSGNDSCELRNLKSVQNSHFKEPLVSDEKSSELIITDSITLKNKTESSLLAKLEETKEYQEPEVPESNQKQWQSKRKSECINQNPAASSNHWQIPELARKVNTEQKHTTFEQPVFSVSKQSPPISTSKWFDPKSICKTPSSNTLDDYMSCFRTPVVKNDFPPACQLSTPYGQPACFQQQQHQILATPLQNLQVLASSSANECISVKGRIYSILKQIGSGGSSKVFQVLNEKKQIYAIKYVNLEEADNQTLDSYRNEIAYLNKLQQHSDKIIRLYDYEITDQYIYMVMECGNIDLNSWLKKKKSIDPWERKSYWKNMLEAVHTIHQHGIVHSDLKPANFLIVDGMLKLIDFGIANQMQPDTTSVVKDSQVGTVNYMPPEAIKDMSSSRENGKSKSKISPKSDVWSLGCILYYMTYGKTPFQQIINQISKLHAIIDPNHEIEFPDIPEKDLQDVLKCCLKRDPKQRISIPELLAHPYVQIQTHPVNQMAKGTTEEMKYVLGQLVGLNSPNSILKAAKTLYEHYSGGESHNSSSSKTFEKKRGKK

[15] = system: T6, Receptor-type tyrosine-protein kinase FLT3 (Homo sapiens), P36888 [D835Y]; conditions: at 1 µM
T6 sequence (whole entry): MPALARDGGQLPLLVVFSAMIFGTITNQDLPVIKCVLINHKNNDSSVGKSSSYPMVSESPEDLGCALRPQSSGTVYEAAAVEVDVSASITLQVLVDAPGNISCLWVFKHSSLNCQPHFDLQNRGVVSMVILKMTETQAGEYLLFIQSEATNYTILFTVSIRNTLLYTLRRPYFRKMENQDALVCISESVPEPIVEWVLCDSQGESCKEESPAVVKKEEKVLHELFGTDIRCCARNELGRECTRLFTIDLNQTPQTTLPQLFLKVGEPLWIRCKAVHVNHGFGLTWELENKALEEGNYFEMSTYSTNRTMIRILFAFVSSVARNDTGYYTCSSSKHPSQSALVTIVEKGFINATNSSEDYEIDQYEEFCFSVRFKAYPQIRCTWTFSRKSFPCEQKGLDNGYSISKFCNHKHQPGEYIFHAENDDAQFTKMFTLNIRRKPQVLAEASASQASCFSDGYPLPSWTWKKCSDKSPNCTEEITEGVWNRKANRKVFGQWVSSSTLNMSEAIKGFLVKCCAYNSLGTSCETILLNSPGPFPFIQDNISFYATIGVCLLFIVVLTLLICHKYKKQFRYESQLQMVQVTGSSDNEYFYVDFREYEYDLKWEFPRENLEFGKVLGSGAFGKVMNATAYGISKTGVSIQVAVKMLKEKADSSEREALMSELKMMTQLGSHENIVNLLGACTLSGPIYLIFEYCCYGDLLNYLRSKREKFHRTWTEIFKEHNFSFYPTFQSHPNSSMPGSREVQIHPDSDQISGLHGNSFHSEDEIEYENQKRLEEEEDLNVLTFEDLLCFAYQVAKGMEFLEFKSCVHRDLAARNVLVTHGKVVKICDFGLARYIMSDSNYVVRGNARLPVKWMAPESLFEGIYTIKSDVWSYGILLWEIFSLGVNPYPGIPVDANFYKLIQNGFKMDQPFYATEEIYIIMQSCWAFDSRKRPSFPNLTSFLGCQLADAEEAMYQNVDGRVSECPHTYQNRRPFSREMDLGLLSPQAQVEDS

[16] = molecular target: Vascular endothelial growth factor receptor 3 (Homo sapiens) (UniProt P35916); conditions: at 0.1 µM
Sequence of Vascular endothelial growth factor receptor 3 (Homo sapiens) (P35916 whole entry): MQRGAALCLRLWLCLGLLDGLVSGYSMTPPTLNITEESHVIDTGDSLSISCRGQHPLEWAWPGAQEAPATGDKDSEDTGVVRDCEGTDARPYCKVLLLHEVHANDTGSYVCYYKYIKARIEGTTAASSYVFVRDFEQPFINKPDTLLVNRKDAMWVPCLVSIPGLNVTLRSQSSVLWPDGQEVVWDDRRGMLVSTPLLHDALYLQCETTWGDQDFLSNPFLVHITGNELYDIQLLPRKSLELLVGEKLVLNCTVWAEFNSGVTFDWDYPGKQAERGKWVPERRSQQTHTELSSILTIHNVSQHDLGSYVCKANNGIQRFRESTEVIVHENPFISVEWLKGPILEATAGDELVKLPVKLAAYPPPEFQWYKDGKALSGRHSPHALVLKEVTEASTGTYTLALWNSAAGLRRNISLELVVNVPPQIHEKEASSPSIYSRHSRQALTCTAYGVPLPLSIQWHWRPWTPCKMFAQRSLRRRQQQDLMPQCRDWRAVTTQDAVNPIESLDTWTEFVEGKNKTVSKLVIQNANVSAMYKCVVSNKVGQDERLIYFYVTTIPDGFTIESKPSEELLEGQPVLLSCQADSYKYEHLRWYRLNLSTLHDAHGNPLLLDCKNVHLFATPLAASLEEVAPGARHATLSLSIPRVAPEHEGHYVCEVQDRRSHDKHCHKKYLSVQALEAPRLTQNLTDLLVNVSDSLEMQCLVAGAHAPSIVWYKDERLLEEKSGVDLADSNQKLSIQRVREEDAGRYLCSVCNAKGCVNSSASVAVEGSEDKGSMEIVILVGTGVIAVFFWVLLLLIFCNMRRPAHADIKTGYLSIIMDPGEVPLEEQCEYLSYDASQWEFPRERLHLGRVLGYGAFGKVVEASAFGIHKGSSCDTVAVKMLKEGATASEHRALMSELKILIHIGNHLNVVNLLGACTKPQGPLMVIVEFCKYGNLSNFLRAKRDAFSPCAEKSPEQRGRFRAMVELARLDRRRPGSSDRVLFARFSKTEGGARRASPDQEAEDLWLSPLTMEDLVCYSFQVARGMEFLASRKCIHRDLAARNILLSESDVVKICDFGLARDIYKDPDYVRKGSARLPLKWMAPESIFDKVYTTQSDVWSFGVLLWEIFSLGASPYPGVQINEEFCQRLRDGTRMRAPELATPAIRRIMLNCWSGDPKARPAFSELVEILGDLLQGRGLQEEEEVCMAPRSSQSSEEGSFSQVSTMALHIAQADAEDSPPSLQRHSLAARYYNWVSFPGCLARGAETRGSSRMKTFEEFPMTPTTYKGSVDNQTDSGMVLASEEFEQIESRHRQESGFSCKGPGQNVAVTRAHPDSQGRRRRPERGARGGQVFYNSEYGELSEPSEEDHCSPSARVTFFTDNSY

[17] = molecular target: Vascular endothelial growth factor receptor 3 (Homo sapiens) (UniProt P35916); conditions: at 1 µM
[18] = molecular target: Macrophage colony-stimulating factor 1 receptor (Homo sapiens) (UniProt P07333); conditions: at 0.1 µM
Sequence of Macrophage colony-stimulating factor 1 receptor (Homo sapiens) (P07333 whole entry): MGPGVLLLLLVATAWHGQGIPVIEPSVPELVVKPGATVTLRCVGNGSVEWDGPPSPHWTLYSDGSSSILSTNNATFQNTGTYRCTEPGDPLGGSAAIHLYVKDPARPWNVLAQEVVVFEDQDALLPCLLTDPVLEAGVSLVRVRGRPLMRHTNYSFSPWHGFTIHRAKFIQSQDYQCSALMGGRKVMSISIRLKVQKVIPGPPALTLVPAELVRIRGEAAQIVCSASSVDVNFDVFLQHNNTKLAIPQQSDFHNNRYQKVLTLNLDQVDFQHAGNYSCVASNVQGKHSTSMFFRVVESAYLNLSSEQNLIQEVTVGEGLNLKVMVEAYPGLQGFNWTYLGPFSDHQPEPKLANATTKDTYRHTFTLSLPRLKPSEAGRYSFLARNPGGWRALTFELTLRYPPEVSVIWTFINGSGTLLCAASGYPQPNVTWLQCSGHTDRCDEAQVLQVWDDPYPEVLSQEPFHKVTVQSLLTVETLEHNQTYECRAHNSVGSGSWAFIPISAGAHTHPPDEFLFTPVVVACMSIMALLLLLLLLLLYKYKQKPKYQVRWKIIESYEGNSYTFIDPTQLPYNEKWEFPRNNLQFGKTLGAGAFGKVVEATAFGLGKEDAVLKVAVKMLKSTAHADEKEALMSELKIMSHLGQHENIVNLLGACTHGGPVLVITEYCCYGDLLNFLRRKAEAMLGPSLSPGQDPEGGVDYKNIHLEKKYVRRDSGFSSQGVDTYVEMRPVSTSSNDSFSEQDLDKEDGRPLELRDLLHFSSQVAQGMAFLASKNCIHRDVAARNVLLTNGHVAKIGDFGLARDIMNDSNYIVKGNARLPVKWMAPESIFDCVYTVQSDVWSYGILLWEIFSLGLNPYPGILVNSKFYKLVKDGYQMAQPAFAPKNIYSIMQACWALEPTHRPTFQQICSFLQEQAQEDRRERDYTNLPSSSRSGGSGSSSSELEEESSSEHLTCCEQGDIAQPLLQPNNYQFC

[19] = molecular target: Macrophage colony-stimulating factor 1 receptor (Homo sapiens) (UniProt P07333); conditions: at 1 µM
[20] = molecular target: Tyrosine-protein kinase Fyn (Homo sapiens) (UniProt P06241); conditions: at 0.1 µM
Sequence of Tyrosine-protein kinase Fyn (Homo sapiens) (P06241 2-537 limits assumed): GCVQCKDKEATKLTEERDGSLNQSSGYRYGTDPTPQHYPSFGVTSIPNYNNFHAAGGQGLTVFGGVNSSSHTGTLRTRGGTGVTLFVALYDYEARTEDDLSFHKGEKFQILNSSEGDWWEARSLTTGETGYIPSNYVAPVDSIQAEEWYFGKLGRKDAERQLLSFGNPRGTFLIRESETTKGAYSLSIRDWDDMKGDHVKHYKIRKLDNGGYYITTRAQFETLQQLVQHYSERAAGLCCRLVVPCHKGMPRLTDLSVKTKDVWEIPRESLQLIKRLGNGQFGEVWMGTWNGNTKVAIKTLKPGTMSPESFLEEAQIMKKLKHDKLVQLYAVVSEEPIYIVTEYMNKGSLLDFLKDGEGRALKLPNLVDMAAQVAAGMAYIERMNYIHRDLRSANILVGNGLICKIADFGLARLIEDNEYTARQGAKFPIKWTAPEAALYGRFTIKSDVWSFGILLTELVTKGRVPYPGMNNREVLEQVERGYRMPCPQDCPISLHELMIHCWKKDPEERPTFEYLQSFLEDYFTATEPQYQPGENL

Structure (SMILES)	inhibition [1] [%]	inhibition [2] [%]	inhibition [3] [%]	inhibition [4] [%]	inhibition [5] [%]	inhibition [6] [%]	inhibition [7] [%]	inhibition [8] [%]	inhibition [9] [%]	inhibition [10] [%]	inhibition [11] [%]	inhibition [12] [%]	inhibition [13] [%]	inhibition [14] [%]	inhibition [15] [%]	inhibition [16] [%]	inhibition [17] [%]	inhibition [18] [%]	inhibition [19] [%]	inhibition [20] [%]
CC(C)c1ccc2c(c1)NC(=O)/C2=N/Nc1ccc(S(N)(=O)=O)cc1	-1.41	0.8	-0.15	1.08	0.29	1.12	2.08	-0.24	1.29	2.87	4.79	2.6	1.38	2.93	3.33	1.38	5.37	5.18	34.6	2.02
CN(C)CCCn1c(-c2nonc2N)nc2cnccc21	4.6	2.29	2.28	5.09	5.23	0.8	5.07	6.28	1.98	8.39	12.3	3.73	4.15	8.12	-1.23	15.4	15.3	2.34	1.06	2.62

Source: ChEMBL document CHEMBL1961873, “Compounds: GSK PKIS; Assays: Nanosyn kinase panel” (2012)
